Assay outcomes deposited in PubChem BioAssay by National Center for Advancing Translational Sciences (NCATS).
Many of the other results were omitted from the sample, so hits are more common in it than they were.
AmpC detergent = inhibitors of E. coli AmpC beta-lactamase with detergent. actives 0.041% (n = 370,000). Potency, µM (top dose mostly 114 µM), hits mostly inhibitors. AmpC hydrolysis of nitrocefin, absorbance 480 nm, 0.01% Triton; also: nearly all actives have a fitted effect of over 25% in size
Target sequence (P00811 whole entry, looked up): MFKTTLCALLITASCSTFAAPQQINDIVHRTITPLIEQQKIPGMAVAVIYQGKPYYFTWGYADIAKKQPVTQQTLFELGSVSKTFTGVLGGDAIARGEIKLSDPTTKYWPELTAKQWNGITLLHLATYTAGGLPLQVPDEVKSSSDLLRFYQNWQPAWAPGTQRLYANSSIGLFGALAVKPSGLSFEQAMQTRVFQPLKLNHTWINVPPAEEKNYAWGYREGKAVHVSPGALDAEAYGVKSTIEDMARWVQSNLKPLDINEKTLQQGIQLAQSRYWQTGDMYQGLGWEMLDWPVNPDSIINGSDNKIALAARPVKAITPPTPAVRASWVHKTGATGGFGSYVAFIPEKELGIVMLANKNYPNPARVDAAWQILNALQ
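20 mM phosphate pH 7.0 + 0.01% (detergent screen) or 0.0001% Triton X-100; 5.3 nM AmpC reagent; cpd preinc 15 min RT; nitrocefin (800 uM stock) to start; A480 q20 s × 4 min; Activity was normalised to no-enzyme and no-compound control wells.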
AmpC inh no detg = inhibitors of E. coli AmpC beta-lactamase without detergent; P00811; AmpC nitrocefin hydrolysis, absorbance 480 nm, 0.0001% Triton; Potency, µM (highest dose often 57.1 µM), hits mostly inhibitors; actives 0.52% (n = 330,000); AID 485341; also: nearly all actives have a fitted effect of over 20% in size
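AmpC (5.3 nM in the dispensed reagent) in 20 mM phosphate pH 7.0 with 0.01% (detergent screen) or 0.0001% Triton X-100 was preincubated with compounds for 15 min at room temperature. Nitrocefin was then added from an 800 uM solution, and hydrolysis was followed at 480 nm.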
Large screens that a line does not name were inactive. Calls follow the shape of the dose curve; as a rule, active = well fitted curve in the direction sought with a large enough effect; inconclusive = small, poorly fitted or top-dose-only effect, or another doubt; inactive = no such curve, though single readings can be large; an effect the other way counts as inactive or inconclusive.

COC(=O)C(NC(=O)c1ccccc1C)(Nc1ncc(S(=O)(=O)c2ccc([N+](=O)[O-])cc2)s1)C(F)(F)F (stereo not given)	AmpC detergent inconclusive
Cc1ccc(NC(=O)CN2C(=O)S/C(=C/c3ccc(-c4cccc(C(=O)O)c4)o3)C2=O)cc1	none
O=C(c1nnsc1S(=O)c1ccc(Cl)cc1)N1CCOCC1 (stereo not given)	AmpC detergent inconclusive
CCCCN(C)C(=O)CS(=O)(=O)Cc1nc(-c2cccc(OC)c2)oc1C	AmpC detergent inconclusive, AmpC inh no detg 11.2µM
COC(=O)CSc1nc2nc(C)cc(C)n2n1	none (no result: AmpC inh no detg)
COc1cccc(/C=N/NC(=O)c2cc(-c3cccn3C)n[nH]2)c1	AmpC inh no detg 13µM
Cc1nnc(NC(=O)CCCCCN2C(=O)C3C4C=CC(C4)C3C2=O)s1 (stereo not given)	AmpC detergent inconclusive, AmpC inh no detg 6.3µM
O=S(=O)(O)c1cc(O)c2c(O)c(N=Nc3cc(Cl)ccc3O)c(S(=O)(=O)O)cc2c1	none
O=C1S/C(=C\C=C\c2ccco2)C(=O)N1c1ccc(O)cc1	AmpC inh no detg 32µM
COc1ccc(C2=NN(C(=O)CSc3ncccn3)C(c3ccc(OC)cc3)C2)cc1 (stereo not given)	none
COc1cc(/C=N/NC(=O)c2cc(-c3cccn3C)n[nH]2)cc(OC)c1OC	AmpC detergent inconclusive
O=C(CS(=O)(=O)c1c[nH]c2ccccc12)Nc1ccc(F)cc1	none
COc1ccc(Nc2c3c(nc4ccc(NC(=O)/C=C/c5cccc(OC)c5OC)cc24)CCCC3)cc1OC	none (no result: AmpC inh no detg)
CCOC(=O)/C=C1\SCC(=O)N1CC(=O)NC(c1ccccc1)c1ccccc1	AmpC inh no detg 28.2µM
CCc1c(C(=O)N/N=C/c2cn[nH]c2-c2ccc(F)cc2)csc1C	AmpC detergent inconclusive, AmpC inh no detg 15.8µM
Cc1ccc(NC(=O)c2cc(C(=O)c3cc(Cl)ccc3O)cn(-c3ccc(C)cc3)c2=O)cc1	AmpC inh no detg 3.16µM
CCC(=O)Nc1ccc(CC)cc1-c1nc2ccccc2n(CC(=O)Nc2cccc(Cl)c2)c1=O	none (no result: AmpC inh no detg)
O=C(CSc1nc2nn(-c3ccccc3)c(=O)c-2c2n1CCCCC2)Nc1ccc(F)c(F)c1	AmpC inh no detg 10µM (no result: AmpC detergent)
CC(C)CCNC(=O)Cc1ccc(Nc2nc(=S)[nH]c3ccccc23)cc1	AmpC inh no detg 16µM
COc1cccc(NC(=O)CSc2nc3c(oc4ccccc43)c(=O)n2Cc2ccco2)c1	none (no result: AmpC inh no detg)
COc1ccccc1C(=O)COC(=O)CCCN=C1NS(=O)(=O)c2ccccc21	none
Cc1nc(Nc2ccc(Cl)cc2)cc(-c2ccccc2)n1	none (no result: AmpC inh no detg)
CO/C=C\C=C/c1nnn(-c2ccc(Cl)cc2)n1	AmpC inh no detg 11.2µM
O=C(NC(=S)Nc1ccc(S(=O)(=O)NC2CCCCC2)cc1)c1cccs1	none
CCC1CCCCN1C(=O)CSc1nnc(-c2ccc(Cl)cc2)o1 (stereo not given)	AmpC detergent inconclusive
Cc1ccc([C@@H]2[C@@H]3C(=O)N(c4ccccc4)C(=O)[C@@H]3[C@]3(C)C(=O)N(Cc4ccccc4)CC(=O)N23)o1	AmpC detergent inconclusive
Cc1ccc2nc(/C(C#N)=C/c3ccc(O)c(O)c3)[nH]c2c1	AmpC inh no detg 20µM
CCc1ccc(OCC(=O)Nc2ccc(Cl)c(-c3nc4ncccc4o3)c2)cc1	none (no result: AmpC inh no detg)
O=C(CCN=C1NS(=O)(=O)c2ccccc21)OCC(=O)c1ccccc1Cl	AmpC inh no detg 40µM
COc1cc2c(cc1OC)C(COc1ccc(F)cc1)N(C(=O)c1cccc(F)c1)CC2 (stereo not given)	none (no result: AmpC inh no detg)
Cc1ccc(NC(=O)C2CCCN(S(=O)(=O)c3c(C)n[nH]c3C)C2)c(C)c1 (stereo not given)	none (no result: AmpC inh no detg)
COc1ccc(C)cc1NC(=O)NC(C)c1c(-n2cccc2)sc(C)c1C (stereo not given)	none (no result: AmpC inh no detg)
O=C(CCCn1c(=O)c2sccc2n(Cc2cc(=O)n3ccccc3n2)c1=O)NCc1ccco1	AmpC detergent inconclusive, AmpC inh no detg 40µM
O=C(CSCc1ccc(Cl)cc1)Nc1ccc2c(c1)OCCO2	AmpC inh no detg 11.2µM
Cc1cc(-c2ccc(N=Nc3c(S(=O)(=O)O)cc4cc(S(=O)(=O)O)cc(N)c4c3O)c(C)c2)ccc1N=Nc1c(S(=O)(=O)O)cc2cc(S(=O)(=O)O)cc(N)c2c1O	AmpC detergent 12.6µM
N#CC1=C(N)OC2=C(CCc3ccccc32)C1c1ccccc1Cl (stereo not given)	AmpC inh no detg 3.55µM
COc1ccccc1-c1nnc(C2CCN(S(=O)(=O)c3ccc(CC(C)C)cc3)CC2)o1	none (no result: AmpC inh no detg)
O=C(Nc1ccccc1)c1nnsc1S(=O)c1ccc(Cl)cc1 (stereo not given)	AmpC detergent inconclusive, AmpC inh no detg 14.1µM
CCC(=O)NC(C)C(c1cccs1)N1CCN(Cc2ccccc2)CC1 (stereo not given)	AmpC detergent inconclusive, AmpC inh no detg 45µM
O=c1[nH]c(=O)n(Cc2ccco2)c(O)c1C=NCc1cccs1	none (no result: AmpC inh no detg)
CCN1CCN(Cc2nc3c(c(=O)[nH]c(=O)n3C)n2Cc2ccccc2Cl)CC1	AmpC detergent inconclusive
COc1ccc(N(Cc2cccs2)C(=O)Nc2ccccc2)cc1	none (no result: AmpC inh no detg)
CCOc1cc(C(=O)NCCc2csc(-c3ccc(C)cc3)n2)cc(OCC)c1OCC	none (no result: AmpC inh no detg)
Cc1ccccc1NCC(=O)N/N=C/c1c(C)c(C(=O)c2ccc(Cl)cc2)n2ccccc12	AmpC inh no detg inconclusive
CCNC(=O)c1cnc2sc(N3CCCCCC3)nn2c1=O	none (no result: AmpC inh no detg)
COCC(=O)Nc1cc(C)c2c(=O)oc3ccccc3c2n1	none
CCOC(=O)/C(=N/Nc1ccc(OC)cc1)N1CCCc2ccccc21	none
Cc1cc(/C=C2\SC(=S)NC2=O)c(C)n1-c1cccc(O)c1	AmpC inh no detg 17.8µM
Cc1c(C(=O)Nc2cccc(C(F)(F)F)c2)oc2ccc3c(c12)C(=O)CC(C)(C)O3	none (no result: AmpC inh no detg)
Cc1ccc2oc3c(c(=O)c2c1)C(c1ccccc1F)N(c1ccccn1)C3=O (stereo not given)	none (no result: AmpC inh no detg)
CCC(Sc1nc2ccsc2c(=O)n1Cc1ccc(C(=O)O)cc1)C(=O)Nc1ccc(C)c(Cl)c1 (stereo not given)	AmpC inh no detg 8.9µM
O=C(CCOc1ccccc1)N(Cc1cccnc1)c1nc2c(F)cc(F)cc2s1	none (no result: AmpC inh no detg)
Cc1ccc(NC(=O)CSc2nn(-c3ccc(Cl)cc3)c(=S)s2)cc1S(=O)(=O)N(C)C	none
Cc1cc(C(=O)N2CC(C)CC(C)C2)n(-c2ccccc2)n1 (stereo not given)	AmpC detergent inconclusive, AmpC inh no detg 8.91µM
Cn1cccc1/C=C1\SC(=S)N(NC(=O)c2ccccc2O)C1=O	none
CSc1ccc(CCNC(=O)CCCn2c(=O)c3cccn3c3ccccc32)cc1	none (no result: AmpC inh no detg)
COC(=O)C1(C(=O)OC)NOC2C(=O)N(c3ccc(Cl)cc3Cl)C(=O)C21 (stereo not given)	AmpC inh no detg 4.5µM
